Measurements taken from PubChem BioAssay (NCATS).
Records with an inconclusive call do not appear. Activity calls are given as the source filed them. Calls come from the whole dose curve; as a rule, active = well fitted curve in the direction sought with a large enough effect; inconclusive = small, poorly fitted or top-dose-only effect, or another doubt; inactive = no such curve, though single readings can be large; an effect the other way counts as inactive or inconclusive.

Columns and labels:
[1] = tested on: HACAT; assay: qHTS assay to identify novel small-molecules to repurpose for Merkel cell carcinoma treatment (AID 1296009); conditions: MCC and control cell lines, CellTiter-Glo viability, 72 h; at 44.8 µM (top of the series) unless noted; note: nearly all actives have a fitted effect of over 60% in size; note: potency is the fitted concentration of half-maximal effect
Procedure, shortened: (§1)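 Cells exposed to NPC (8-point) and MIPE (11-point) compound dilutions for 72 hr at 37 degree celsius; viability read by CellTiter-Glo luminescence, normalized to no-cell and DMSO in-plate controls.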

[2] = tested on: MCC-13; assay: as above; conditions: MCC and control cell lines, CellTiter-Glo viability, 72 h; series mostly up to 46 µM
Procedure, shortened: as §1

[3] = tested on: MKL-1; assay: as above; conditions: MCC and control cell lines, CellTiter-Glo viability, 72 h; series mostly up to 46 µM
Procedure, shortened: as §1

[4] = tested on: MKL-2; assay: as above; conditions: MCC and control cell lines, CellTiter-Glo viability, 72 h; series mostly up to 46 µM
Procedure, shortened: as §1

[5] = tested on: WaGa; assay: as above; conditions: MCC and control cell lines, CellTiter-Glo viability, 72 h; series mostly up to 46 µM
Procedure, shortened: as §1

[6] = tested on: UISO; assay: as above; conditions: MCC and control cell lines, CellTiter-Glo viability, 72 h; series mostly up to 46 µM
Procedure, shortened: as §1

[7] = tested on: MCC-26; assay: as above; conditions: MCC and control cell lines, CellTiter-Glo viability, 72 h; series mostly up to 46 µM
Procedure, shortened: as §1

[8] = tested on: NIH3T3; assay: as above; conditions: MCC and control cell lines, CellTiter-Glo viability, 72 h; at 44.8 µM (top of the series) unless noted
Procedure, shortened: as §1

[9] = tested on: HEK293T; assay: as above; conditions: MCC and control cell lines, CellTiter-Glo viability, 72 h; series mostly up to 44.8 µM
Procedure, shortened: as §1

[10] = tested on: C33A; assay: Primary qHTS to identify gynecologic anti-cancer compounds using libraries of approved drugs and bioactive compounds (AID 1345084); conditions: Gynecologic cancer cell panel viability, ATPlite luminescence, 48 h; series mostly up to 57.5 µM; note: nearly all actives have a fitted effect of over 55% in size
Procedure, shortened: (§2)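 Measured: luminescence after ATPlite addition (15 min, RT). Exposure: 48 h, 37 C, 5% CO2.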

[11] = tested on: CASKI; assay: as above; conditions: Gynecologic cancer cell panel viability, ATPlite luminescence, 48 h; series mostly up to 57.5 µM
Procedure, shortened: as §2

[12] = tested on: Es-2; assay: as above; conditions: Gynecologic cancer cell panel viability, ATPlite luminescence, 48 h; series mostly up to 57.5 µM
Procedure, shortened: as §2

[13] = tested on: Hek293T; assay: as above; conditions: Gynecologic cancer cell panel viability, ATPlite luminescence, 48 h, control line for the selectivity index; series mostly up to 57.5 µM
Procedure, shortened: as §2

[14] = tested on: JEG-3; assay: as above; conditions: Gynecologic cancer cell panel viability, ATPlite luminescence, 48 h; series mostly up to 57.5 µM
Procedure, shortened: as §2

[15] = tested on: OV90; assay: as above; conditions: Gynecologic cancer cell panel viability, ATPlite luminescence, 48 h; series mostly up to 57.5 µM
Procedure, shortened: as §2

[16] = tested on: PA-1; assay: as above; conditions: Gynecologic cancer cell panel viability, ATPlite luminescence, 48 h; series mostly up to 57.5 µM
Procedure, shortened: as §2

[17] = tested on: Tov-21-G; assay: as above; conditions: Gynecologic cancer cell panel viability, ATPlite luminescence, 48 h; series mostly up to 57.5 µM
Procedure, shortened: as §2

[18] = tested on: Tov112D; assay: as above; conditions: Gynecologic cancer cell panel viability, ATPlite luminescence, 48 h; series mostly up to 57.5 µM
Procedure, shortened: as §2
% is set by controls: 0 for no effect and ±100 for the full control effect.

CCN(C(=O)c1c(O)c2c(Cl)cccc2n(C)c1=O)c1ccccc1
inactive: outcome [1] | Potency [2] | Potency [3] | Potency [4] | Potency [5]

O=C(C[C@@H]1CC=CCCC(=O)O[C@H](c2ccccc2)CNC1=O)NCc1ccc(Cl)cc1
inactive: outcome [1] | Potency [2] | Potency [3] | Potency [4] | Potency [6] | Potency [5]

O=C(C=CC=Cc1ccc2c(c1)OCO2)N1CCCCC1
inactive: Potency [2] | Potency [7] | Potency [3] | Potency [4] | outcome [8] | Potency [6] | Potency [5]

CC[C@H]1OC(=O)[C@H](C)[C@@H](O[C@H]2C[C@@](C)(OC)[C@@H](O)[C@H](C)O2)[C@H](C)[C@@H](O[C@@H]2O[C@H](C)C[C@H](N(C)C)[C@@H]2O)[C@](C)(OC)C[C@@H](C)C(=O)[C@H](C)[C@@H](O)[C@]1(C)O
inactive: Potency [2] | Potency [7] | Potency [3] | Potency [4] | outcome [8] | Potency [6] | Potency [5]

CN(CC(=O)N(Cc1ccc(C2CCCCC2)cc1)c1ccc(C(=O)O)c(O)c1)S(=O)(=O)c1c(F)c(F)c(F)c(F)c1F
active: Potency [3] 8.33 µM | Potency [5] 6.62 µM
inactive: Potency [9] | Potency [7] | outcome [8] | Potency [6]

C#Cc1cccc(Nc2ncnc3cc(OCCOC)c(OCCO)cc23)c1
inactive: Potency [2] | Potency [7]

C=C1C(=CC=C2CCC[C@]3(C)[C@@H]([C@H](C)CCCC(C)(C)O)CC[C@@H]23)C[C@@H](O)C[C@@H]1O
active: Potency [3] 16.6 µM | Potency [4] 6.62 µM | Potency [5] 1.48 µM
inactive: outcome [1]

CCN1CCN(C(=O)N[C@H](C(=O)N[C@@H]2C(=O)N3C(C(=O)O)=C(CSc4nnnn4C)CS[C@@H]23)c2ccc(O)cc2)C(=O)C1=O
inactive: outcome [9] inactive [at 9.27 µM] | activity change, negative = cytotoxicity [2] 4.78% [at 9.22 µM] | activity change, negative = cytotoxicity [7] -6.39% [at 9.22 µM] | activity change, negative = cytotoxicity [3] 8.33% [at 9.22 µM] | activity change, negative = cytotoxicity [4] -17.3% [at 9.22 µM] | activity change, negative = cytotoxicity [6] -1.23% [at 9.22 µM] | activity change, negative = cytotoxicity [5] -1.78% [at 9.22 µM]

O=C(CN1C(=O)C2(CCCC2)NC[C@H]1c1cc(F)cc(F)c1)Nc1ccc2c(c1)C[C@@]1(C2)C(=O)Nc2ncccc21
inactive: Potency [9] | Potency [2] | Potency [7] | Potency [3] | Potency [4] | Potency [6] | Potency [5]

O=S(=O)(O)CCSSCCS(=O)(=O)O
inactive: Potency [9] | Potency [2] | Potency [7] | Potency [3] | Potency [4] | Potency [6] | Potency [5]

O=c1[nH]c(=O)n([C@H]2C[C@@H](O)[C@@H](CO)O2)cc1C=CBr
inactive: Potency [2] | Potency [7] | Potency [3] | Potency [4] | outcome [8] | Potency [6] | Potency [5]

c1cc(CN2CCCNCCNCCCNCC2)ccc1CN1CCCNCCNCCCNCC1
inactive: Potency [9] | Potency [2] | Potency [3] | Potency [4] | Potency [6] | Potency [5]

CC(C)c1cnn2c(NCc3ccccc3)cc(NCCCCCCN)nc12
inactive: outcome [1] | Potency [2] | Potency [6] | Potency [5]

C[C@H](CCC(=O)O)[C@H]1CCC2C3C[C@H](O)[C@@H]4C[C@H](O)CC[C@]4(C)C3CC[C@@]21C (some centres not stated)
inactive: Potency [2] | Potency [7] | Potency [3] | Potency [4] | outcome [8] | Potency [6] | Potency [5]

O=C1NC(=O)[C@@H](c2cn3c4c(cccc24)CCC3)[C@H]1c1c[nH]c2ccccc12
active: Potency [2] 3.32 µM | Potency [4] 23.5 µM | Potency [6] 1.18 µM
inactive: outcome [1]

C=CC[C@@H]1C=C(C)C[C@H](C)C[C@H](OC)[C@H]2O[C@@](O)(C(=O)C(=O)N3CCCC[C@H]3C(=O)O[C@H](C(C)=C[C@@H]3CC[C@H](O)[C@H](OC)C3)[C@@H](C)[C@@H](O)CC1=O)[C@@H](C)C[C@@H]2OC
inactive: outcome [1] | Potency [7] | outcome [8]

CCCCCCCCCCCCc1ccc(S(=O)(=O)Nc2nncs2)cc1
inactive: Potency [9] | Potency [2] | Potency [7] | Potency [3] | Potency [4] | outcome [8] | Potency [6] | Potency [5]

Cc1cncc2cccc(S(=O)(=O)N3CCCN(C(=O)CN)C[C@@H]3C)c12
inactive: Potency [9] | Potency [7] | Potency [4] | Potency [6] | Potency [10] | Potency [11] | Potency [12] | Potency [13] | Potency [14] | Potency [15] | Potency [16] | Potency [17] | Potency [18]

O=C(O)CCCCCC(=O)NN=C1CCCC1
inactive: Potency [9] | Potency [2] | Potency [7] | Potency [3] | Potency [4] | Potency [6] | Potency [5]
